DT40 TDP1 no CPT = qHTS for Inhibitors of human tyrosyl-DNA phosphodiesterase 1 (TDP1): qHTS in cells in absence of CPT; DT40 Tdp1-/- hTDP1 cells, no CPT, ATP luminescence, 48 h; actives 15% (n = 420,000); Potency, µM (highest dose often 46.2 µM), for inactives: top-dose activity change, negative = growth inhibition, usual class: inhibitors; AID 686978, 2013; also: nearly all actives have a fitted effect of over 55% in size
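Chicken DT40 Tdp1-/- cells complemented with human TDP1, screened without camptothecin (DMSO vehicle only), 400 cells/well. Compounds pin-transferred, cells incubated at 37 °C for at least 48 hr. Growth read as ATP-dependent luminescence (CellTiter-Glo, 30 min at RT).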
HT1080 IDH1KD tx = qHTS for induction of synthetic lethality in tumor cells producing 2HG: qHTS for the HT-1080-IDH1KD cell line; HT-1080 IDH1 knockdown viability, ATP luminescence, 48 h; Potency, µM (top dose mostly 46.1 µM), for the others: at the top dose activity, negative = toxicity, usual class: cytotoxic; actives 2% (n = 360,000); AID 686971, 2013;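 also: 0% = DMSO wells and -100% = cell-free medium wells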
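Using the IDH1-knockdown HT-1080 line run in the same batch and compound series as the NT line, viability after 48 h at 37 °C was determined by CellTiter-Glo luminescence and expressed as % activity.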
TDP1 cell CPT = qHTS for Inhibitors of human tyrosyl-DNA phosphodiesterase 1 (TDP1): qHTS in cells in presence of CPT; chicken DT40 Tdp1-/-;hTDP1 cells + 20 nM CPT, ATP luminescence, 48 h; Potency, µM (series often up to 46.2 µM), without a hit: at the top dose activity change, negative = growth inhibition, usual class: inhibitors; actives 12% (n = 420,000); also: nearly all actives have a fitted effect of over 55% in size
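Chicken DT40 Tdp1-/- cells complemented with human TDP1, 400 cells/well, exposed to compounds plus 20 nM camptothecin for at least 48 h at 37 C; viability read as ATP content by CellTiter-Glo luminescence.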
HT1080-NT tox = qHTS for induction of synthetic lethality in tumor cells producing 2HG: qHTS for the HT-1080-NT fibrosarcoma cell line | AID 686970, 2013 | Potency, µM (series often up to 46.1 µM), without a hit: top-dose activity, negative = less viability, usual class: cytotoxic | actives 1.6% (n = 360,000) | HT-1080-NT fibrosarcoma viability, CellTiter-Glo ATP luminescence, 48 h;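 also: NT is the 2HG producing partner of a matched IDH1 knockdown line; 0% = DMSO-treated cells and -100% = media-only wells without cells; nearly all actives have a fitted effect of over 55% in size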
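A 48-hour cytotoxicity screen used HT-1080-NT cells plated 2 hours before compound delivery. ATP-based CellTiter-Glo luminescence measured viability, normalized to DMSO and no-cell controls.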
KB-3-1 cytotox = qHTS assay for MDR1-selective chemotherapeutics: Primary screen using the parental adenocarcinoma cell KB-3-1. KB-3-1 viability, CellTiter-Glo ATP luminescence, 72 h. Potency, µM (highest dose often 46.1 µM), actives largely listed as cytotoxic. actives 1.4% (n = 400,000). AID 1347075, 2019; also: nearly all actives have a fitted effect of over 60% in size
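Here the drug-naive KB-3-1 line serves as comparator for MDR sub-line selectivity; cells received compound titrations, 72 h at 37 °C, then CellTiter-Glo readout.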
KB-V1 cytotox = qHTS assay for MDR1-selective chemotherapeutics: Primary screen using the drug-selected MDR subline cells KB-V1 | KB-V1 MDR cells viability, CellTiter-Glo, 72 h | Potency, µM (highest dose often 46.1 µM), usual class: cytotoxic | actives 3.4% (n = 400,000); also: nearly all actives have a fitted effect of over 60% in size
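Cytotoxicity toward P-gp-expressing KB-V1 cells was determined as loss of CellTiter-Glo luminescence after 72 h at 37 degrees C. Compounds were tested in quantitative HTS format across a concentration range, with curves fitted to normalized data.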
Active calls of the source: *. Only some compounds are listed: those with a hit (about 19% of all), similar ones and a draw of the others. Calls follow the shape of the dose curve; as a rule, active = well fitted curve in the direction sought with a large enough effect; inconclusive = small, poorly fitted or top-dose-only effect, or another doubt; inactive = no such curve, though single readings can be large; an effect the other way counts as inactive or inconclusive. Unless noted, % is scaled to controls: 0 for no effect and ±100 for the full control effect; potency is read from the fitted curve at half-maximal effect.

`CSCCC(NC(=O)c1cccc(S(=O)(=O)N2CCOCC2)c1)C(=O)Nc1cccc(C)c1` (centres undefined) gave DT40 TDP1 no CPT -9%, HT1080 IDH1KD tx -5%, TDP1 cell CPT -7%, HT1080-NT tox -7%, KB-3-1 cytotox inactive and KB-V1 cytotox inconclusive.
`CC1(C)CC(=O)C2=C(C1)NC(Nc1nc3ccccc3o1)=NC21CCCCC1` gave DT40 TDP1 no CPT 23µM*, HT1080 IDH1KD tx 5%, TDP1 cell CPT inconclusive, HT1080-NT tox 2%, KB-3-1 cytotox inactive and KB-V1 cytotox inconclusive.
For COC(=O)c1ccn(-c2nc(-c3ccc(Cl)cc3)cc(C(F)(F)F)n2)n1 the results were DT40 TDP1 no CPT inconclusive, TDP1 cell CPT inconclusive, KB-3-1 cytotox inactive and KB-V1 cytotox inactive.
Screening O=C(CN(c1ccc(F)cc1)S(=O)(=O)c1ccccc1)NC1CCCCCC1 returned DT40 TDP1 no CPT -20%, HT1080 IDH1KD tx 21%, TDP1 cell CPT inconclusive and HT1080-NT tox 3%.
`CC1=CC(=O)N(c2cccc3c(N4C(=O)C=C(C)C4=O)cccc23)C1=O` gave DT40 TDP1 no CPT 2.9µM*, HT1080 IDH1KD tx 26µM*, TDP1 cell CPT 1.8µM*, HT1080-NT tox 1%, KB-3-1 cytotox inconclusive and KB-V1 cytotox inactive.
Screening Cc1ccccc1Cc1ccc(Cl)nn1 returned DT40 TDP1 no CPT 3%, HT1080 IDH1KD tx 10%, TDP1 cell CPT -4%, HT1080-NT tox 7%, KB-3-1 cytotox inactive and KB-V1 cytotox inconclusive.
For Cc1ccc(Cl)cc1NC(=O)c1sc2nc(-c3ccccc3)cn2c1C the results were DT40 TDP1 no CPT 15µM*, TDP1 cell CPT 21µM*, KB-3-1 cytotox inactive and KB-V1 cytotox inactive.
`CCc1nc2c(OCCc3cccc(OC)c3)cccn2c1N(C)C(=O)c1ccc(OC)cc1` gave DT40 TDP1 no CPT inconclusive, HT1080 IDH1KD tx -5%, TDP1 cell CPT inconclusive, HT1080-NT tox 0%, KB-3-1 cytotox inactive and KB-V1 cytotox inconclusive.
For CCOC(=O)Cc1ccc(NC(=O)Nc2cc3c(cc2N2CCCCC2)n(C)c(=O)n3C)cc1 the results were DT40 TDP1 no CPT 2.6µM*, TDP1 cell CPT 4.6µM*, KB-3-1 cytotox inactive and KB-V1 cytotox inactive.
`CC(=O)Nc1ccc2c(c1)CCc1ccccc1-2` gave DT40 TDP1 no CPT -2%, HT1080 IDH1KD tx -3%, TDP1 cell CPT 11%, HT1080-NT tox -5%, KB-3-1 cytotox inactive and KB-V1 cytotox inactive.
`Cc1noc(C)c1-c1ccc(C(=O)Nc2ccccc2)c2occc12` gave DT40 TDP1 no CPT inconclusive, HT1080 IDH1KD tx inconclusive, TDP1 cell CPT 26µM*, HT1080-NT tox -16%, KB-3-1 cytotox inactive and KB-V1 cytotox inconclusive.
COc1cc(/C=C/C(=O)OCC(=O)NC(=O)NC(C)C)cc(S(=O)(=O)N2CCc3ccccc32)c1OC was read as DT40 TDP1 no CPT 21µM*, HT1080 IDH1KD tx -25%, TDP1 cell CPT inconclusive, HT1080-NT tox inconclusive, KB-3-1 cytotox inactive and KB-V1 cytotox inactive.
For COc1ccc(OC)c(S(=O)(=O)Nc2cnc3ccccc3c2)c1 the results were DT40 TDP1 no CPT 23µM*, HT1080 IDH1KD tx -24%, TDP1 cell CPT inconclusive, HT1080-NT tox inconclusive, KB-3-1 cytotox inactive and KB-V1 cytotox inconclusive.
For CCOc1ccc(-c2cc(N)n(S(=O)(=O)c3ccc(OC)cc3)n2)cc1 the results were DT40 TDP1 no CPT inconclusive, HT1080 IDH1KD tx -8%, TDP1 cell CPT inconclusive, HT1080-NT tox -6%, KB-3-1 cytotox inactive and KB-V1 cytotox inactive.
CCC(=O)N1CCc2cc(S(=O)(=O)CCC(=O)NCc3ccc(F)cc3)ccc21 was read as DT40 TDP1 no CPT 3.3µM*, TDP1 cell CPT 6.5µM*, KB-3-1 cytotox inactive and KB-V1 cytotox inconclusive.
For NS(=O)(=O)c1ccc(NS(=O)(=O)c2ccc(C3CNC(=O)C3)cc2)cc1 (centres undefined) the results were DT40 TDP1 no CPT -23%, HT1080 IDH1KD tx 11%, TDP1 cell CPT -18%, HT1080-NT tox 15%, KB-3-1 cytotox inactive and KB-V1 cytotox inactive.
Screening CCOc1c(Br)cc(C(=O)Nc2cccc(S(=O)(=O)N3CCOCC3)c2)cc1OC returned DT40 TDP1 no CPT 23µM*, HT1080 IDH1KD tx -15%, TDP1 cell CPT inconclusive, HT1080-NT tox -20%, KB-3-1 cytotox inactive and KB-V1 cytotox inconclusive.
CCOC(=O)Cc1cnc(NC(=O)CSc2nc3ncnc(N)c3[nH]2)s1 was read as DT40 TDP1 no CPT -14%, HT1080 IDH1KD tx -7%, TDP1 cell CPT -18%, HT1080-NT tox -5%, KB-3-1 cytotox inactive and KB-V1 cytotox inconclusive.
Screening Cc1ccccc1CN1C(=O)CSCC1(C)C(=O)Nc1ccc2c(c1)OCCO2 (centres undefined) returned DT40 TDP1 no CPT inconclusive, HT1080 IDH1KD tx 8%, TDP1 cell CPT inconclusive, HT1080-NT tox 10%, KB-3-1 cytotox inactive and KB-V1 cytotox inconclusive.
`COc1ccc(OCC(=O)Nc2c(C(=O)N3CCC(N4CCCCC4)CC3)oc3ccccc23)cc1` gave DT40 TDP1 no CPT inconclusive, HT1080 IDH1KD tx inconclusive, TDP1 cell CPT inconclusive, HT1080-NT tox -21%, KB-3-1 cytotox inactive and KB-V1 cytotox inactive.
For Cc1nc(C)c2c(=O)cc(-c3ccccc3)[nH]c2n1 the results were DT40 TDP1 no CPT 5.6µM*, HT1080 IDH1KD tx 8.9µM*, TDP1 cell CPT 4.5µM*, HT1080-NT tox 10µM*, KB-3-1 cytotox 7.1µM* and KB-V1 cytotox 3.2µM*.
CNc1ccc(Br)cc(C(=O)/C=C/c2cccc(OC)c2)c1=O was read as DT40 TDP1 no CPT 7.3µM*, HT1080 IDH1KD tx inconclusive, TDP1 cell CPT 13µM*, HT1080-NT tox inconclusive, KB-3-1 cytotox inconclusive and KB-V1 cytotox inconclusive.
COc1ccc(CCNS(=O)(=O)c2ccc3c(c2)c(=O)n(C)c(=O)n3C)cc1OC was read as DT40 TDP1 no CPT -5%, TDP1 cell CPT 5%, KB-3-1 cytotox inactive and KB-V1 cytotox inactive.
Nc1nc2n(n1)C(c1ccccc1Cl)CC(c1ccc(F)cc1)N2 (centres undefined) was read as DT40 TDP1 no CPT inconclusive, HT1080 IDH1KD tx -12%, TDP1 cell CPT 16µM*, HT1080-NT tox -4%, KB-3-1 cytotox inactive and KB-V1 cytotox inconclusive.
For CCCCN(CC)C(=O)c1cc2c(=O)[nH]c3ccc(C)cc3c2s1 the results were DT40 TDP1 no CPT inconclusive, HT1080 IDH1KD tx 16%, TDP1 cell CPT inconclusive, HT1080-NT tox 16%, KB-3-1 cytotox inactive and KB-V1 cytotox inconclusive.
